Measurements taken from PubChem BioAssay (Tox21).
Where “and” joins values, the source holds several entries; their conditions need not be identical. Equal entries are not always repeated. Inconclusive results are not listed. A call without a number means that no potency is given here. Calls of active or inactive are those of the source. Calls follow the shape of the full dose curve.
Potency is read from the fitted curve at half-maximal effect.

Assay: qHTS assay to identify small molecule agonists of H2AX - cell viability counter screen (AID 1224847); also: nearly all actives have a fitted effect of over 30% in size
Conditions: CHO-K1 viability, CellTiter-Glo luminescence, 3 h; series mostly up to 154 µM
Text: National Center for Advancing Translational Sciences [NCATS]
NIH Chemical Genomics Center [NCGC]
U.S. Environmental Protection Agency [EPA]
National Institutes of Environmental Health Sciences [NIEHS]
National Toxicology Program [NTP]
U.S. Food and Drug Administration [FDA]
HTRF phospho-H2AX (Ser139) assay (Cisbio Bioassays, US) enables the quantitative detection of the histone variant H2AX when phosphorylated on serine 139. When double-stranded DNA breaks, either by ionizing radiation or endogenous physiological processes, H2AX becomes phosphorylated at Ser139. This phospho-Ser139 serves as a sensitive biomarker for the detection of such breaks, localizing the site of DNA repair. So, HTRF phospho-H2AX Ser139 is a pertinent assay to study genome stability, the cell cycle, DNA repair, and it serves as a biomarker for cancer, and to understand aging. Wild type CHO-K1 cells were used to identify the inducers of Phospho-H2AX Ser 139 from the Tox21 compound collections. Also cytotoxicity of the Tox21 10K compound library against the CHO-K1 cell line was tested by measuring the cell viability using CellTiter-Glo assay (Promega, Madison, WI).
Tox21 Assay Protocol Summary:
The CHO-K1 cells suspended in culture medium containing 10% FBS were dispensed at 1000 cells/ 3 ul/well in 1536-well white wall/solid bottom plates (Greiner Bio-One North America, NC) using a Multidrop Combi (Thermo Fisher Scientific Inc., Waltham, MA). After the assay plates were incubated at 37C overnight, 23 nl of compounds at 15 concentrations (from 5-48 columns) or positive control (from 1 to 4 columns) were transferred to the assay plates using a Pintool station (Wako, San Diego, CA) into each well resulting in a final DMSO concentration of 0.76%. After 3hr incubation at 37C, 3 uL/well CellTiter-Glo luminescent cell viability reagent (Promega Corporation, Madison, WI) was added using a Flying Reagent Dispenser (FRD) (Aurora Discovery, CA). After incubation at room temperature for 30 min, the luminescence intensity was read using a ViewLux plate reader (PerkinElmer, Waltham, MA).
For `NC(=O)c1ccc(N)nc1`, the Potency was “inactive”. With `COP(=O)(CCC(=O)NCO)OC` the Potency was “inactive”. With `CC(=[OH+])/C=C(/C)[O-].CC(=[OH+])/C=C(\C)[O-].CC(=[OH+])/C=C(\C)[O-].[Fe]` the Potency was “inactive”. For `CCS(=O)(=O)c1cccnc1S(=O)(=O)NC(=O)Nc1nc(OC)cc(OC)n1`, the Potency was “inactive”. With `CN(C)C(=S)S` the Potency was “inactive”. In the case of `COc1cc(C=O)cc2c1[C@H](COC(N)=O)[C@]1(OC(C)=O)ON2C[C@H]2[C@@H]1N2C(C)=O`, the Potency is reported as “inactive”. In the case of `CCC(C)(C)C(=O)OC1=C(c2ccc(Cl)cc2Cl)C(=O)OC12CCCCC2`, the Potency is reported as “inactive”. In the case of `N#CC(Cl)Cl`, the Potency is reported as “inactive”. For `CC(C)CBr`, the Potency was “inactive”. For `Oc1ccc(C2(c3ccc(O)cc3)CCCCC2)cc1`, the Potency was 95.4 µM (active). With `CCOP(=S)(OCC)SCS(=O)(=O)C(C)(C)C` the Potency was “inactive”. With `O=C(CCl)C(Cl)Cl` the Potency was “inactive”. With `O=c1ssc(Cl)c1Cl` the Potency was 89.8 µM (active). In the case of `CCCSP(=O)(OCC)SCCC`, the Potency is reported as “inactive”. For `ClC1=C(Cl)C2(Cl)C3C(Cl)C(Cl)CC3C1(Cl)C2(Cl)Cl` (stereo not given), the Potency was 89.5 µM (active) and 101 µM (active). For `O=S(=O)(c1ccc(Cl)cc1)c1ccc(Cl)cc1`, the Potency was 57.3 µM (active). With `CC(=O)c1ccc(-c2ccccc2)cc1` the Potency was “inactive”. In the case of `ClC(Cl)=C(Cl)Cl`, the Potency is reported as “inactive”. In the case of `CC(C)C1CCC(Cc2ccc(Cl)cc2)C1(O)Cn1cncn1` (stereo not given), the Potency is reported as 88.9 µM (active). With `CC1(c2ccc(Oc3ccccc3)cc2)OC(=O)N(Nc2ccccc2)C1=O` (stereo not given) the Potency was 50.8 µM (active). In the case of `BrCBr`, the Potency is reported as “inactive”. In the case of `CCOC(=O)c1ccccc1S(=O)(=O)NC(=O)Nc1nc(Cl)cc(OC)n1`, the Potency is reported as “inactive”. In the case of `CCCCOCN(C(=O)CCl)c1c(CC)cccc1CC`, the Potency is reported as 101 µM (active). With `Cc1cc(SCc2sc(-c3ccc(C(F)(F)F)c(F)c3)nc2C)ccc1OCC(=O)O` the Potency was 101 µM (active). For `O=C(Cl)c1ccc(Cl)cc1`, the Potency was “inactive”. In the case of `CCSC(C)CC1CC(=O)C(/C(CC)=N/OC/C=C/Cl)=C(O)C1` (stereo not given), the Potency is reported as “inactive”. In the case of `CCCN(CCC)c1c([N+](=O)[O-])cc(S(N)(=O)=O)cc1[N+](=O)[O-]`, the Potency is reported as 89.8 µM (active). For `CC(C)CCCCCOC(=O)c1ccccc1C(=O)OCCCCCC(C)C`, the Potency was “inactive”. In the case of `N#Cc1c(-c2ccc(Cl)cc2)[nH]c(C(F)(F)F)c1Br`, the Potency is reported as 2.84 µM (active). For `BrCC(Br)c1ccccc1` (stereo not given), the Potency was “inactive”. For `COc1cc(N)c(Cl)cc1C(=O)NC1CN2CCC1CC2` (stereo not given), the Potency was “inactive”. For `CC(O)C#N` (stereo not given), the Potency was “inactive”. In the case of `Cc1c(Cl)c(=O)oc2cc(OP(=O)(OCCCl)OCCCl)ccc12`, the Potency is reported as “inactive”. In the case of `C[C@]12CC[C@@H]3c4ccc(OC(=O)N(CCCl)CCCl)cc4CC[C@H]3[C@@H]1CC[C@@H]2O`, the Potency is reported as “inactive”. In the case of `O=C(O)C1C2CCC(O2)C1C(=O)O` (stereo not given), the Potency is reported as “inactive”. For `N#CCc1ccc(Cl)cc1`, the Potency was “inactive”. With `COS(=O)(=O)c1ccc(C)cc1` the Potency was “inactive”. With `C[C@@H]1CC[C@@]2(OC1)O[C@H]1[C@@H](O)[C@H]3[C@@H]4CC[C@H]5C[C@@H](O[C@@H]6O[C@H](CO)[C@H](O[C@@H]7O[C@H](CO)[C@@H](O)[C@H](O[C@@H]8OC[C@@H](O)[C@H](O)[C@H]8O)[C@H]7O[C@@H]7O[C@H](CO)[C@@H](O)[C@H](O[C@@H]8O[C@H](CO)[C@@H](O)[C@H](O)[C@H]8O)[C@H]7O)[C@H](O)[C@H]6O)[C@H](O)C[C@]5(C)[C@H]4CC[C@]3(C)[C@H]1[C@@H]2C` the Potency was 10.7 µM (active). With `N#Cc1ccccc1Cl` the Potency was “inactive”. With `C[C@@H]1O[C@@H](O[C@H]2C[C@@H](O)[C@]3(CO)[C@H]4[C@H](O)C[C@]5(C)[C@@H](C6=CC(=O)OC6)CC[C@]5(O)[C@@H]4CC[C@]3(O)C2)[C@H](O)[C@H](O)[C@H]1O` the Potency was “inactive”.
